# PubChem BioAssay
# For part of these data: Measured potencies and affinities stand elsewhere. Active and inactive are the calls of the source.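 The calls were made as follows, unless noted: active = dose curve with midpoint inside tested range, moderate steepness, plateau gap beyond fit error, low compound glow and bead-link interference; inactive = the rest.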
# What was measured:
# [1] = target: Cell division control protein 42 homolog (Homo sapiens) (UniProt P60953); assay: activated mutant Cdc42 GTP-binding inhibitors, dose response, biochemical, multiplex bead flow cytometry, Bodipy-FL-GTP (AID 1333;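 active = fitted half-maximal concentration within the tested dose range, moderate curve steepness, a statistically real signal drop, and little compound fluorescence or tag-binding interference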)
# Sequence of Cell division control protein 42 homolog (Homo sapiens) (P60953 whole entry, looked up): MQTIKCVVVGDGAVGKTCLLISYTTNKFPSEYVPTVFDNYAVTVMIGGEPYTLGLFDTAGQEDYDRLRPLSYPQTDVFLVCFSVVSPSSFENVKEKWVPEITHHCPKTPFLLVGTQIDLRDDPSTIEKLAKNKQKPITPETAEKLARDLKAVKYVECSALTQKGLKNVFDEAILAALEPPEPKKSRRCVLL
# [2] = target: Cell division control protein 42 homolog (Homo sapiens) (UniProt P60953); assay: wildtype Cdc42 GTP-binding inhibitors, dose response, biochemical, multiplex bead flow cytometry, Bodipy-FL-GTP (AID 1334;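 active = fitted half-maximal concentration within the tested range, moderate curve steepness, significant signal drop, and little compound fluorescence or bead-linkage interference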); details: bead-based flow cytometry, Bodipy-FL-GTP binding to GST-Cdc42; at 100 µM (top of the series) unless noted
# [3] = target: GTPase HRas (Homo sapiens) (UniProt P01112); assay: inhibitors of GTP binding to wildtype Ras, dose response, biochemical, multiplex bead flow cytometry (AID 1335;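 active = fitted half-maximal concentration within 10 nM to 100 µM, steepness 0.5 to 2, significant signal drop, low assay interference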); details: bead-based flow cytometry, Bodipy-GTP binding to GST-Ras; at 100 µM (top of the series) unless noted
# Sequence of GTPase HRas (Homo sapiens) (P01112 whole entry, looked up): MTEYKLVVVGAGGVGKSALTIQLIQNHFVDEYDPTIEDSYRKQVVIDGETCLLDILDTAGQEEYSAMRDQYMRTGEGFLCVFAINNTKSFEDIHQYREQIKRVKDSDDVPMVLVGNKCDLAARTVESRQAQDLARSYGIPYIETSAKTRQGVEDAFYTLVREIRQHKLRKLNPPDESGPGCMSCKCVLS
# [4] = system: Ras-related protein Rab-7a (dog), GTP binding; assay: Rab7 GTP binding inhibitors, potency, dose response, biochemical, wildtype, multiplex bead flow cytometry (AID 1336; call rule not given here)
# [5] = target: Ras-related C3 botulinum toxin substrate 1 (Homo sapiens) (UniProt P63000); assay: wildtype Rac1 GTP binding inhibitors, dose response, biochemical, multiplex bead flow cytometry (AID 1340); details: GST-Rac1 beads, Bodipy-FL-GTP binding; at 100 µM (top of the series) unless noted
# [6] = target: GTPase HRas (Homo sapiens) (UniProt P01112); assay: activated Ras mutant GTP binding inhibitors, dose response, biochemical, multiplex bead flow cytometry (AID 1341;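 active = dose-response curve with midpoint inside the tested range, moderate steepness, significant amplitude and little compound fluorescence or bead-attachment interference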;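 also: GST-tagged constitutively activated Ras mutant immobilized on beads and multiplexed with other GTPases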)
Compound,outcome [1],"fluorescence, percent of control (lower = inhibition) [2] [%]","GTP binding, percent of control [3] [%]",outcome [4],"GTP binding signal, raw median fluorescence (lower = inhibition) (MCF (arbitrary fluorescence units)) [5]",outcome [6]
COc1cc(/C=N/NC(=O)Nc2cccc3nsnc23)cc(OC)c1OC,inactive,60.6,105,inactive,126,inactive
S=C(NCCc1ccccc1)NC1CC1,inactive,36.3,79.2,inactive,253,inactive
COc1cc2[nH]c(=S)nc(NCCCOC(C)C)c2cc1OC,inactive,38.7,50.6,inactive,116,inactive
COc1cc(NS(=O)(=O)c2ccc(Nc3nc(-c4ccccc4)cs3)cc2)nc(OC)n1,inactive,40.7,53.3,inactive,138,inactive
O=C(Nc1c(F)cccc1F)c1cnc(N2CCN(c3ccccn3)CC2)c2ccccc12,inactive,97,199,inactive,217,inactive
COC(=O)c1cn(CCOc2ccccc2)c2ccccc12,inactive,34.2,83,inactive,225,inactive
COc1ccc(-c2cc(-c3ccccc3)c(C#N)c(=S)[nH]2)cc1,inactive,28.8,69.8,inactive,225,inactive
CCCN1C(=O)/C(=C\C=C2/Sc3ccccc3N2CC)SC1=S,inactive,34.7,57.8,inactive,181,inactive
Cc1nc2ccc(NC(=O)COc3ccccc3)cc2s1,inactive,37.6,89.8,inactive,271,inactive
CC(=O)Nc1cccc(C#CC(=O)c2ccc([N+](=O)[O-])cc2)c1,inactive,39.8,178,inactive,104,inactive
COc1ccc(S(=O)(=O)N2CCN(CC(=O)Nc3cc(C(F)(F)F)ccc3Cl)CC2)cc1,inactive,84.2,153,inactive,182,inactive
COC(=O)c1ccc(COc2ccccc2/C=N/Nc2cccc(C(=O)O)c2)cc1,inactive,52.1,100,inactive,274,inactive
COc1ccc(OC)c(/C=N/NC(=O)c2ccc(Cn3cc([N+](=O)[O-])cn3)o2)c1,inactive,30.5,66.3,inactive,159,inactive
O=C1Nc2ccc(Br)cc2C12NNc1ccccc1O2 (stereo not given),inactive,33,77.8,inactive,182,inactive
CC1=CC(=O)C=C(C)C1=NOS(=O)(=O)c1ccccc1,inactive,29.6,81.2,inactive,223,inactive
Cn1c(=O)c2c(nc(N/N=C/c3ccco3)n2C)n(C)c1=O,inactive,31.1,69.2,inactive,165,inactive
O=C(CCl)Nc1cccn2ncnc12,inactive,37.7,83,inactive,274,inactive
Cn1cc(C(=O)N2CCc3ccccc3C2)c(=O)c2cc(S(=O)(=O)N3CCCCC3)ccc21,inactive,60.6,110,inactive,370,inactive
CCCCCN1CC(O)=C(c2ccccc2)C1=N,inactive,82.3,158,inactive,179,inactive
O=C(COc1ccccc1[N+](=O)[O-])Nc1cc(Cl)ccc1C(=O)O,inactive,32.7,75.6,inactive,215,inactive
Cc1ccc(-c2csc3nc4c5ccccc5c(NCCCN(C)C)nn4c(=O)c23)cc1,inactive,61.7,96.5,inactive,192,inactive
CCOC(=O)c1cc(C(=O)OCC)c(=O)[nH]c1N1CCCC1,inactive,31.6,72.4,inactive,262,inactive
N#CC(C#N)=C1C=CC=CN1/C(=C\c1ccccc1Cl)C(=O)c1ccccc1,inactive,26.2,76.3,inactive,226,inactive
Cc1noc(C)c1COc1cccc(C(=O)NCc2ccccc2Cl)c1,inactive,91.7,163,inactive,186,inactive
O=C(CN1CCN(c2ccc(O)cc2)CC1)Nc1cc(S(=O)(=O)N2CCCCC2)ccc1Cl,inactive,35.8,87.7,inactive,281,inactive
Cc1ccc(CS(=O)(=O)c2ccccc2-c2nnc(-c3ccc(Cl)cc3)o2)cc1,inactive,88.2,156,inactive,181,inactive
COc1ccc(/C=N/n2c(N)c(S(=O)(=O)c3cccs3)c3nc4ccccc4nc32)cc1OC,inactive,37.1,49.3,inactive,118,inactive
S=C(Nc1ccc(Oc2ccccc2)cc1)NC1CCCCCC1,inactive,28,87.3,inactive,300,inactive
O=C(C[n+]1cccc(CNC(=O)c2ccc(OC(F)F)cc2)c1)Nc1ccccc1Cl,inactive,51.9,60.5,inactive,203,inactive
COc1cc2[nH]c(=S)nc(NCCC(C)C)c2cc1OC,inactive,29.1,55.6,inactive,123,inactive
